From PubChem BioAssay (NCATS)
Where “and” joins values, the source holds several entries; their conditions need not be identical. Equal entries are not always repeated. Results filed as inconclusive are left out. A number with no mark means an inactive call. Calls of active or inactive are those of the source. Calls follow the shape of the dose curve; as a rule, active = well fitted curve in the direction sought with a large enough effect; inconclusive = small, poorly fitted or top-dose-only effect, or another doubt; inactive = no such curve, though single readings can be large; an effect the other way counts as inactive or inconclusive.

Columns and labels:
[1] = Viability qHTS for spleen associated tyrosine kinase inhibitor (SYKi) naive MV4-11 cells (AID 1963823); also: nearly all actives have a fitted effect of over 40% in size
Method in brief: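 Viability of MV4-11 AML cells lacking prior SYK inhibitor exposure is scored by CellTiter-Glo luminescence following 72 hr compound incubation at 37 C, 5% CO2, seeded at 500 cells per well.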

[2] = Cellular viability qHTS for adrenocortical cancer (ACC) cell line NCI-H295R (AID 1963990); also: nearly all actives have a fitted effect of over 60% in size
Method in brief: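 Compound titrations (up to 46 uM final) are applied to NCI-H295R cultures for 48 h at 37C. Viable cell number is estimated by CellTiter-Glo signal, normalised to DMSO and doxorubicin controls.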

[3] = Viability qHTS for spleen associated tyrosine kinase inhibitor (SYKi) drug resistant MV4-11 cells (AID 1963824); also: nearly all actives have a fitted effect of over 35% in size
Method in brief: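 CellTiter-Glo luminescence, read 10 min after reagent addition, reports viability after a 72 hr compound exposure. Cells are an MV4-11 line made resistant to SYK inhibition, seeded at 500 per well onto compound-containing plates.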
Potency is read from the fitted curve at half-maximal effect.

SMILES: CC(C)(C)NCC(O)c1cc(O)cc(O)c1 (stereo not given)
- Potency [1]: inactive
- Potency [2]: 25.9 µM (active)

SMILES: C[C@@H](O)[C@H]1C(=O)N2C(C(=O)O)=C(S[C@@H]3CN[C@H](CNS(N)(=O)=O)C3)[C@H](C)[C@H]12
- Potency [1]: inactive
- Potency [2]: inactive

SMILES: C=C1C[C@H]2[C@@H]3C=C(C)C4=CC(=O)CC[C@]4(C)[C@H]3CC[C@]2(C)[C@@]1(OC(C)=O)C(C)=O
- Potency [1]: 18.8 µM (active)
- Potency [2]: inactive

SMILES: O=C(O)CN1C(=O)c2cccc3cccc(c23)C1=O
- Potency [1]: inactive
- Potency [2]: inactive

SMILES: CC(=O)N1c2ccc(-c3ccc(C(=O)O)cc3)cc2C(Nc2ccc(Cl)cc2)CC1C (stereo not given)
- Potency [3]: 0.0461 µM (active)

SMILES: C=CC(C)(C)C1(CC2NC(=O)C3CCCN3C2=O)C(=O)Nc2cc3c(cc21)C=CC(C)(C)O3 (stereo not given)
- Potency [3]: 1.12 µM (active)

SMILES: Cc1ccc2c(Br)cc(Br)c(O)c2n1
- Potency [1]: 16.8 µM (active)
- Potency [2]: 1.64 µM (active)

SMILES: COC(=O)C1=C(C)NC(C)=C(C(=O)O[C@@H]2CCCN(Cc3ccccc3)C2)[C@@H]1c1cccc([N+](=O)[O-])c1
- Potency [1]: 21.1 µM (active) and 13 µM (active)
- Potency [2]: 23.1 µM (active)

SMILES: CCN(CC)CCNC(=O)c1c(C)[nH]c(/C=C2\C(=O)Nc3ccc(Cl)cc32)c1C
- Potency [3]: 0.0146 µM (active)

SMILES: O=C(O)c1ccc(CN2CCC(CN[C@@H]3C[C@H]3c3ccccc3)CC2)cc1
- Potency [1]: inactive
- Potency [2]: inactive

SMILES: C=C1CC[C@H](O)CC1=C/C=C1\CCC[C@]2(C)[C@@H]([C@H](C)/C=C/[C@H](C)C(C)C)CC[C@@H]12
- Potency [3]: 9.2 µM (active)

SMILES: CCCCNc1ccc(C(=O)OCCOCCOCCOCCOCCOCCOCCOCCOCCOC)cc1
- Potency [1]: 10.6 µM (active)
- Potency [2]: inactive

SMILES: COC(=O)CCCCC(CCSS/C(CCO)=C(\C)N(C=O)Cc1cnc(C)nc1N)SC(C)=O (stereo not given)
- Potency [1]: inactive
- Potency [2]: inactive

SMILES: CCCCCCCCCCCCCC#CC(=O)[C@@H]1COC(C)(C)N1C(=O)OC(C)(C)C
- Potency [3]: inactive

SMILES: CCc1c(-c2ccccc2C)nc2c(C#N)c[nH]n2c1=O
- Potency [1]: inactive
- Potency [2]: inactive

SMILES: CCc1cc(S(=O)(=O)O)c2cc(C(C)C)cccc1-2
- Potency [1]: inactive
- Potency [2]: inactive

SMILES: C/C=C(\C)C(=O)OC1C(C)C2(O)C3C=C(C)C(=O)C3CC(CO)=CC2C2C(C)(C)C12OC(C)=O (stereo not given)
- Potency [3]: inactive

SMILES: C/C=C/C=C/C=C/C(=O)O[C@@H]1C=C(CO)C(O)(C(=O)OC)[C@@]2(C)CCCC(C)(C)C12 (stereo not given in full)
- Potency [3]: 10 µM (active)

SMILES: C=CC(C)(C)c1[nH]c2ccccc2c1C[C@@H]1NC(=O)[C@H](C)NC1=O
- Potency [3]: inactive

SMILES: Cc1ccc(NS(=O)(=O)c2cc3c(cc2N(C)C)CCC(=O)N3)cc1C
- Potency [3]: 18.4 µM (active)

SMILES: COc1cc(/C=C/C(=O)OCC2OC(OC3(CO)OC(CO)C(O)C3O)C(O)C(O)C2O)ccc1O (stereo not given)
- Potency [3]: inactive

SMILES: NC(=O)c1cnc(-c2ccc(C3(N)CCC3)cc2)c(-c2ccccc2)c1
- Potency [3]: 20.9 µM (active) and 580 nM (active)

SMILES: C/C=C/C=C/c1cc2c(C=O)c(O)c(CC=C(C)C)cc2o1
- Potency [3]: 18.4 µM (active)

SMILES: Cc1cccc(C)c1OCc1cc(C(=O)N2CCC(c3ccncc3)CC2)no1
- Potency [3]: 9.2 µM (active)

SMILES: C[C@@H]1O[C@@H](O[C@H]2[C@H](O[C@H]3CO[C@@H](O[C@H]4CC[C@@]5(C)C(CC[C@]6(C)C5CC[C@]57OC[C@@]8(CC[C@](C)(CO)CC85)[C@H](O)C[C@]76C)C4(C)C)[C@H](O[C@@H]4O[C@H](CO)[C@@H](O)[C@H](O)[C@H]4O)[C@H]3O)O[C@H](CO)[C@@H](O)[C@@H]2O)[C@H](O)[C@H](O)[C@H]1O (stereo not given in full)
- viability, % of control [3]: 95% [at 9.25 µM]

SMILES: COC1CC(=O)C23C(=O)NC(CC(C)C)C2C(C)C(C)=CC3/C=C(\C)CCC1O (stereo not given)
- Potency [3]: 7.96 µM (active)

SMILES: COC(CCc1ccc(O)cc1)CC(=O)CCc1ccc(O)cc1 (stereo not given)
- Potency [3]: 14.3 µM (active)

SMILES: CC1=CC2C(CC1OC1OC(CO)C(O)C(O)C1O)C(C)CC(=O)C2C(C)C (stereo not given)
- Potency [3]: inactive

SMILES: CNC(=O)c1ccc(-c2cnc3cnc(C(=O)N(C)c4ccc(Cl)cc4)cn23)cc1
- Potency [3]: 18.4 µM (active)

SMILES: C/C=C(\C)C(=O)O[C@H]1[C@H](O)[C@]2(COC(C)=O)[C@H](O)C[C@]3(C)C(=CCC4[C@@]5(C)CC[C@H](O[C@@H]6O[C@H](C(=O)O)[C@@H](O[C@@H]7O[C@H](CO)[C@@H](O)[C@H](O)[C@H]7O)[C@H](O)[C@H]6O[C@@H]6O[C@H](CO)[C@@H](O)[C@H](O)[C@H]6O)[C@](C)(CO)C5CC[C@]43C)[C@@H]2CC1(C)C (stereo not given in full)
- viability, % of control [3]: 97.8% [at 9.25 µM]

SMILES: C[C@@H](Oc1cc(-n2cnc3ccc(OC4CCN(C)CC4)cc32)sc1C(N)=O)c1ccccc1Cl
- Potency [3]: 0.013 µM (active)

SMILES: CC(=O)N1CCc2ccc(O)c(OC3OC(COC4OCC(O)(CO)C4O)C(O)C(O)C3O)c2C1Cc1ccc(O)cc1 (stereo not given)
- Potency [3]: inactive

SMILES: O=C(Nc1ccc(Cl)cc1)c1ccccc1NCc1ccncc1
- Potency [3]: 11.6 µM (active)

SMILES: O=[N+]([O-])c1ccc(-[n+]2nc(-c3ccccc3)nn2-c2ccc(I)cc2)cc1
- Potency [3]: inactive

SMILES: C=C1C(OC2OCC(O)C(O)C2O)CC2C(C)(C)C(O)CCC2(C)C1CC/C(C)=C\CO (stereo not given)
- Potency [3]: 7.09 µM (active)

SMILES: C[C@@H]1C(=O)O[C@H]2CC34[C@H]5C[C@@H](C(C)(C)C)C36[C@@H](OC(=O)[C@@H]6O)OC4(C(=O)O5)[C@]21O (stereo not given in full)
- Potency [3]: inactive

SMILES: CNC(C)C(=O)NC(C(=O)N1CCCC1c1nc(C(=O)c2ccc(F)cc2)cs1)C1CCCCC1 (stereo not given)
- Potency [3]: 2.59 µM (active)

SMILES: COc1cc(/C=C/C(=O)OC2[C@H](O)CC(O)(C(=O)O)C[C@H]2O)ccc1O (stereo not given in full)
- Potency [3]: inactive

SMILES: C=CC(C)(C)c1[nH]c2cc3c(cc2c1CC1NC(=O)C2CCCN2C1=O)C=CC(C)(C)O3 (stereo not given)
- Potency [3]: inactive

SMILES: CC(C)(O)c1ccc2c(c1)ncn2-c1cccc(-c2ccccc2C#N)c1
- Potency [3]: 18.4 µM (active)

SMILES: O=C1NC(=O)/C(=C\c2ccc(-c3ccc(F)cc3O)o2)S1
- Potency [3]: 11.6 µM (active)

SMILES: COC(=O)[C@]1(C)CCC[C@@]2(C)C(=O)CC[C@H]3C(=O)C=C(CC[C@@H]21)C3O (stereo not given in full)
- Potency [3]: inactive

SMILES: O=C(Nc1cnccc1Cl)N1CCN(Cc2ccc3c(c2)OC(F)(F)O3)CC1
- Potency [3]: 5.9 µM (active)

SMILES: Cc1occc(=O)c1O[C@@H]1O[C@H](CO[C@@H]2OC[C@](O)(CO)[C@H]2O)[C@@H](O)[C@H](O)[C@H]1O
- Potency [3]: inactive

SMILES: O=C(O)c1ccc(O)c2ncc(N3CCCN(CCc4cccc5ccccc45)CC3)cc12
- Potency [3]: 10.3 µM (active)

SMILES: O=C1NC2CCCCN2C12CCN(CCCN1c3ccccc3CCc3ccc(Cl)cc31)CC2 (stereo not given)
- Potency [3]: 4.61 µM (active)

SMILES: C=C(C)C1CC2(CO)C(=CC1=O)CCC(O)C2C (stereo not given)
- Potency [3]: inactive

SMILES: COc1cc(N2CCC(N3CCN(C)CC3)CC2)ccc1Nc1ncc(Cl)c(-c2c[nH]c3ccccc23)n1
- Potency [3]: 0.0116 µM (active)

SMILES: C=C(C(=O)O)[C@H]1C[C@]2(C)[C@@H](O)CC[C@]23O[C@H]1C[C@@H]3C
- Potency [3]: inactive

SMILES: COc1ccc(Oc2cc(C)c(-c3csc(NC(=O)c4ccncc4)n3)c(C)c2)cc1
- Potency [3]: 0.092 µM (active)

SMILES: [2H]C([2H])([2H])C(OC(=O)[C@H](C)N[P@](=O)(OC[C@H]1O[C@@H](n2ccc(=O)[nH]c2=O)[C@](C)(F)[C@@H]1O)Oc1ccccc1)C([2H])([2H])[2H]
- Potency [3]: 9.2 µM (active)

SMILES: NC(=O)c1csc(C2OC(CO)C(O)C2O)n1 (stereo not given)
- Potency [3]: 8.2 µM (active)

SMILES: CC(C)(C)c1ccc(S(=O)(=O)Nc2ccc(Cl)cc2C(=O)c2cc[n+]([O-])cc2)cc1
- Potency [3]: 20.6 µM (active)

SMILES: C=C(C)[C@@H]1CC[C@]2(C(=O)O)CC[C@]3(C)C(CCC4[C@]5(C)C(CC[C@]43C)C(C)(C)[C@@H](O)[C@@H]5C(=O)O)C12 (stereo not given in full)
- Potency [3]: inactive

SMILES: CN(C)CC/C=C1\c2ccccc2Sc2ccc(Cl)cc21
- Potency [3]: 15 µM (active)

SMILES: CC(C)(O)/C=C/C(=O)[C@](C)(O)[C@H]1[C@H](O)C[C@@]2(C)[C@@H]3CC=C4[C@@H](C[C@H](O[C@@H]5O[C@H](CO)[C@@H](O)[C@H](O)[C@H]5O)C(=O)C4(C)C)[C@]3(C)C(=O)C[C@]12C
- Potency [3]: 6.11 µM (active)

SMILES: CCC(C)C(=O)O[C@H]1CCC=C2C=C[C@H](C)[C@H](CC[C@@H](O)C[C@@H](O)CC(=O)O)[C@H]21 (stereo not given in full)
- Potency [3]: 10 µM (active)

SMILES: CC(=O)O[C@@H]1[C@@H](O)[C@H](O[C@@H]2[C@@H](O)[C@@H](O)[C@H](O[C@H]3[C@H](O[C@H]4[C@H](O[C@H]5CC[C@@]6(C)C(CC[C@]7(C)C6CC=C6[C@@H]8CC(C)(C)CC[C@]8(C(=O)O)CC[C@]67C)[C@]5(C)CO)O[C@H](CO)[C@@H](O)[C@@H]4O)OC[C@@H](O)[C@@H]3O)O[C@H]2C)OC[C@H]1O (stereo not given in full)
- Potency [3]: 3.9 µM (active)

SMILES: CCCSc1nc(N[C@@H]2C[C@H]2c2ccc(F)c(F)c2)c2nnn([C@@H]3C[C@H](OCCO)[C@@H](O)[C@H]3O)c2n1
- Potency [3]: 23.1 µM (active)

SMILES: CC(C)S(=O)(=O)NC[C@H](C)c1ccc(-c2ccc(CCNS(C)(=O)=O)cc2)cc1
- Potency [3]: 2.31 µM (active)

SMILES: CC(C)(O)C1CC=C(C(=O)OC[C@H]2O[C@@H](Oc3cc(C(=O)O)cc(O)c3O)[C@H](O)[C@@H](O)[C@@H]2O)CC1 (stereo not given in full)
- Potency [3]: inactive

SMILES: CC(=O)O[C@@H]1[C@@H](O)[C@H](C)O[C@@H](O[C@H]2[C@@H]3C=CO[C@@H](O[C@@H]4O[C@H](CO)[C@@H](O)[C@H](O)[C@H]4OC(C)=O)[C@@H]3[C@@]3(CO)O[C@@H]23)[C@@H]1OC(=O)/C=C/c1ccc(O)cc1
- Potency [3]: inactive

SMILES: C[C@H]1O[C@@H](O[C@H]2CC[C@@]3(C)C(CC[C@]4(C)C3CC=C3C5CC(C)(C)CC[C@]5(C(=O)O)CC[C@]34C(=O)O)C2(C)C)[C@H](O)[C@@H](O)[C@@H]1O (stereo not given in full)
- Potency [3]: inactive

SMILES: COc1ccc(F)cc1-c1cc(NC(=O)[C@@H]2CCCNC2)ncc1Cl
- Potency [3]: 0.103 µM (active)
